These results are taken from PubChem BioAssay (EPA / NIEHS).

Assay [1] in a line: CCTE_Harrill_HTTr_Viability_DMEM_6hr: (Pilot) CCTE's 6-hour Cell Viability Assessment for the High-Throughput Transcriptomics (HTTr) Platform, in MCF-7 cells cultured in DMEM + 10% fetal bovine serum, Harrill Lab (AID 2283973; active means hit-call score of the fitted dose curve at least 0.9, where 1 is the maximum; inactive means score below 0.9). The gist of the method: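 MCF-7 cells in DMEM + 10% FBS, eight-point dilution series, 6 h exposure. Membrane integrity by propidium iodide exclusion with high-content imaging; bidirectional fit versus DMSO.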

The nature of assay [2]: CCTE_Harrill_HTTr_Viability_DMEM_12hr: (Pilot) CCTE's 12-hour Cell Viability Assessment for the High-Throughput Transcriptomics (HTTr) Platform, in MCF-7 cells cultured in DMEM + 10% fetal bovine serum, Harrill Lab (AID 2283974; active means hit-call score of the fitted dose curve at least 0.9, where 1 is the maximum; inactive means score below 0.9). The source says:
This is a cell-based assay that evaluates cell viability using high content imaging to evaluate membrane integrity using propidium iodide dye exclusion in a 384 well format.One of seven assay components measured from the CCTE_Harrill_HTTr_Viability assay. This was part of a pilot experiment. This is a cell-based assay that evaluates cell viability in MCF-7 cells cultured in DMEM + 10% fetal bovine serum. High content imaging is used to evaluate membrane integrity using propidium iodide dye exclusion. Measurements are taken at 12 hours after chemical dosing in 384-well format.The assay component endpoint CCTE_Harrill_HTTr_Viability_DMEM_12hr was analyzed with bidirectional fitting relation to DMSO as the negative control and baseline of activity. Using a type of viability reporter to understand changes in cytotoxicity, gain-of-signal activity can be used to evaluate membrane integrity using propidium iodide dye exclusion. To generalize the intended target to other relatable targets, this assay endpoint is annotated to cell cycle, where the subfamily is cytotoxicity.
Chemicals were tested in MCF7 cells in an eight point dilution series with a twelve hour exposure duration.

A short description of assay [3]: CCTE_Harrill_HTTr_Viability_DMEM_24hr: (Pilot) CCTE's 24-hour Cell Viability Assessment for the High-Throughput Transcriptomics (HTTr) Platform, in MCF-7 cells cultured in DMEM + 10% fetal bovine serum, Harrill Lab (AID 2283975; active means hit-call score of the fitted dose curve at least 0.9, where 1 is the maximum; inactive means score below 0.9). The gist of the method:
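MCF-7 cells in DMEM with 10% FBS exposed for 24 hours to an eight-point dilution series. Membrane integrity by propidium iodide exclusion with high content imaging; bidirectional fit against DMSO.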

Assay [4] can be described thus: CCTE_Harrill_HTTr_Viability_PRF_DMEM_6hr: (Pilot) CCTE's 6-hour Cell Viability Assessment for the High-Throughput Transcriptomics (HTTr) Platform, in MCF-7 cells cultured phenol red-free DMEM + 10% charcoal-stripped fetal bovine serum, Harrill Lab (AID 2283976; active means hit-call score of the fitted dose curve at least 0.9, where 1 is the maximum; inactive means score below 0.9). The source says:
This is a cell-based assay that evaluates cell viability using high content imaging to evaluate membrane integrity using propidium iodide dye exclusion in a 384 well format.One of seven assay components measured from the CCTE_Harrill_HTTr_Viability assay. This was part of a pilot experiment. This is a cell-based assay that evaluates cell viability in MCF-7 cells cultured in phenol red-free DMEM + 10% charcoal-stripped fetal bovine serum. High content imaging is used to evaluate membrane integrity using propidium iodide dye exclusion. Measurements are taken at 6 hours after chemical dosing in 384-well format.The assay component endpoint CCTE_Harrill_HTTr_Viability_PRF_DMEM_6hr was analyzed with bidirectional fitting relation to DMSO as the negative control and baseline of activity. Using a type of viability reporter to understand changes in cytotoxicity, gain-of-signal activity can be used to evaluate membrane integrity using propidium iodide dye exclusion. To generalize the intended target to other relatable targets, this assay endpoint is annotated to cell cycle, where the subfamily is cytotoxicity.
Chemicals were tested in MCF7 cells in an eight point dilution series with a six hour exposure duration.

Assay [5] has as its target THRB (gene 7068) (UniProt P10828). Description: TOX21_TRB_COA_Agonist_Followup_ratio: Tox21 Thyroid Hormone Receptor beta Agonism through Coactivator Recruitment Follow-Up Assay, Ratio (AID 2283963; active means hit-call score of the fitted dose curve at least 0.9, where 1 is the maximum; inactive means score below 0.9). The method in brief: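 Signal is the 520/495 nm emission ratio (excitation 340 nm), scaled between DMSO-only wells as 0% and T3 wells as 100%. It reflects fluorescein-labeled SRC-2 peptide recruitment to GST-TRβ ligand-binding domain detected via terbium anti-GST antibody.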

The target of assay [6] is Retinoic acid receptor RXR-alpha (Homo sapiens) (UniProt P19793). Description: TOX21_TR_RXR_BLA_Agonist_Followup_ratio: Tox21 Thyroid Hormone Receptor beta Retinoid X Receptor alpha (RXRa) Agonism Beta-lactamase (BLA) Follow-Up Assay, Ratio (AID 2283968). The method in brief: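 RXRa-UAS-bla HEK293T cells (GAL4 beta-lactamase reporter) were treated with compounds at 11 concentrations in triplicate for 16 h at 37C/5% CO2, then loaded with CCF4-AM substrate for 2 h at room temperature; activity is the 460:530 nm ratio versus DMSO baseline.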

The nature of assay [7]: TOX21_TRB_BLA_Antagonist_Followup_viability: Viability Assessment in the Tox21 Thyroid Hormone Receptor beta Antagonism Beta-lactamase (BLA) Follow-Up Assay (AID 2283961). The source says: The GeneBLAzer TRb-UAS-bla HEK293T assay kit for human TRb (ThermoFisherScientific Catalog No. K1684) was used as a secondary assay for specificity (TRb-bla).This assay contained the ligand-binding domain (LBD) of the human TRb fused to the DNA-binding domain of GAL4 stably integrated in the GeneBLAzer UAS-bla HEK293Tcell line. The reporter gene, b-lactamase, is under the transcriptional control of a UAS that binds the GAL4 DNA-binding domain. A cell viability assay was run in parallel for these cells as well using the CellTiter-Glo viability assay kit.TOX21_TRB_BLA_Antagonist_Followup_viability is a component of the TOX21_TRB_BLA_Antagonist_Followup assay. This component measures cell viability using the CellTiter-Glo Luciferase-coupled ATP quantitation.TOX21_TRB_BLA_Antagonist_Followup_viability used a type of viability reporter where loss-of-signal activity can be used to understand changes in the cell viability. Furthermore, this assay endpoint can be referred to as a secondary readout, because this assay has produced multiple assay endpoints where this one serves a viability function. To generalize the intended target to other relatable targets, this assay endpoint is annotated to the cell cycle intended target family, where the subfamily is cytotoxicity. […]

The target in assay [8] is THRB (gene 7068) (UniProt P10828). Description: TOX21_TRB_COA_Antagonist_Followup_ratio: Tox21 Thyroid Hormone Receptor beta Antagonism through Coactivator Recruitment Follow-Up Assay, Ratio (AID 2283967). The gist of the method: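 Test compound was incubated with 5.0 nM GST-TRβ LBD in 0.10% BSA. Then 200 nM fluorescein-SRC-2 peptide and 2 nM terbium anti-GST antibody were added. TR-FRET (520:495 nm) was measured and normalized to DMSO and T3 controls.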

Assay [9] concerns the target Retinoic acid receptor RXR-alpha (Homo sapiens) (UniProt P19793). Description: TOX21_TR_RXR_BLA_Antagonist_Followup_ratio: Tox21 Thyroid Hormone Receptor beta Retinoid X Receptor alpha (RXRa) Antagonism Beta-lactamase (BLA) Follow-Up Assay, Ratio (AID 2283972). The gist of the method: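 RXRa-UAS-bla HEK293T cells, 2,500/well in phenol red-free DMEM with 2% charcoal-stripped FBS, 5 h attachment, then compounds (11 concentrations, triplicate) for 16 h at 37C; FRET-B/GCCF4-AM substrate 2 h RT; 460:530 nm ratio, loss of signal vs DMSO.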

Assay [10] is described as follows: TOX21_TR_RXR_BLA_Agonist_Followup_viability: Viability Assessment in the Tox21 Thyroid Hormone Receptor beta Retinoid X Receptor alpha (RXRa) Agonism Beta-lactamase (BLA) Follow-Up Assay (AID 2283970). The gist of the method:
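RXRa-UAS-bla HEK293T cells seeded at 2,500/well in phenol red-free DMEM with 2% charcoal-stripped FBS, exposed to compound 16h at 37C/5% CO2 in qHTS. Viability read by CellTiter-Glo ATP luminescence; bidirectional fitting against DMSO baseline, signal loss indicating cytotoxicity.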

SMILES strings stand for the structures. Records with an inconclusive call do not appear. Calls of active or inactive are those of the source. How the source made its calls, unless noted: active means hit-call score of the fitted dose curve at least 0.9, where 1 is the maximum; inconclusive means response in the unintended direction; inactive means score below 0.9.

Sequence of THRB (gene 7068) (P10828 whole entry, looked up, the tested form may be a part): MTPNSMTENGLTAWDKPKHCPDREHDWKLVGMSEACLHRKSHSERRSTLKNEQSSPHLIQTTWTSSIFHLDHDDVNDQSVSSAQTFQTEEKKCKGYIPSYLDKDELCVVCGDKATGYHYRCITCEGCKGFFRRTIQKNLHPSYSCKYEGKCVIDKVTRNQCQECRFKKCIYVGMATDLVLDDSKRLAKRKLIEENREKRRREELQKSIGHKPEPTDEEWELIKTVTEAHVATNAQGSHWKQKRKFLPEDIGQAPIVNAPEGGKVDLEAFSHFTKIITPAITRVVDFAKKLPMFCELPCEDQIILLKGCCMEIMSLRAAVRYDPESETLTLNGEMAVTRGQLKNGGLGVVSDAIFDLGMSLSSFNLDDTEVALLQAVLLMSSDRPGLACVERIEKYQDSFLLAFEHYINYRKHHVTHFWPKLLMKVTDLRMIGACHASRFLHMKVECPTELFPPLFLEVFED
Sequence of Retinoic acid receptor RXR-alpha (Homo sapiens) (P19793 whole entry, looked up, the tested form may be a part): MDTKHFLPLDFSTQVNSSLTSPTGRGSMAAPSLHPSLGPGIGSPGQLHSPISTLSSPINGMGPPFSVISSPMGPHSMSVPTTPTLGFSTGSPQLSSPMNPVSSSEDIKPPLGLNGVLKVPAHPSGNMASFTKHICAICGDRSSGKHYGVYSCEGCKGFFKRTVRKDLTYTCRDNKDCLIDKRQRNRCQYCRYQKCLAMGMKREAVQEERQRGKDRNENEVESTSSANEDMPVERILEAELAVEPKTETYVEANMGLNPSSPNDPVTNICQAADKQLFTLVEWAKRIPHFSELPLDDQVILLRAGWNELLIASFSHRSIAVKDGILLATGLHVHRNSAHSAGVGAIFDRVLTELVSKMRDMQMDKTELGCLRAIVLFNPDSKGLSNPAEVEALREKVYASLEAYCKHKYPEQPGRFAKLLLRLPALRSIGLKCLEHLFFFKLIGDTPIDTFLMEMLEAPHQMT

For the molecule `CC1(C)NC(=O)N(c2ccc([N+](=O)[O-])c(C(F)(F)F)c2)C1=O`, the outcome in assay [1], in [2], in [3] and in assay [4] was inactive.
Take `O=C1O[C@H]([C@@H](O)CO)C(O)=C1O`: the result (in the assay with THRB (gene 7068) [5]; in [6]) was inactive.
With `COc1cc(C(=O)NC2CCN(C)CC2)ccc1Nc1ncc2c(n1)N(C1CCCC1)CC(F)(F)C(=O)N2C`, the AC50 in assay [7] is 46.7 µM (active). Besides, the result (with THRB (gene 7068) [8]; in assay [9]) was inactive.
Turning to `O=C(O)Cc1cc(I)c(Oc2ccc(O)c(I)c2)c(I)c1`, the call in [10] was inactive.
